Compounds with a hit are over-represented: about 1.8% of the library has one in this group of screens.
p53ts 39C tox – kills p53ts cells at the nonpermissive temperature | H1299-p53A138V viability at 39C, ATP luminescence, 24 h | Potency, µM (highest dose often 46.1 µM), hits mostly cytotoxic | 130,000 tested, 1.5% active; note: nearly all actives have a fitted effect of over 55% in size
Peg3 imprint – genomic imprint erasure induction. mouse ES Peg3-LacZ reporter, beta-gal luminescence, 40 h. Potency, µM (titrated, usually from 60.7 µM), hits mostly activators. 110,000 tested, 0.02% active. AID 1948
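Imprint erasure is scored as LacZ activity from the silenced maternal Peg3 allele in feeder-free female ES cells cultured 40 h with LIF. Luminescence is normalized to in-plate negative controls and fitted to the Hill equation.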
p53ts 32C kill – cytotoxicity in p53ts cells at permissive temperature | 130,000 tested, 0.93% active | H1299-p53A138V at 32C, ATP luminescence viability, 24 h | AID 924 | Potency, µM (titrated, usually from 46.1 µM), hits mostly cytotoxic; note: nearly all actives have a fitted effect of over 55% in size
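H1299-p53 A138V cells (temperature-sensitive p53) exposed 24 h to up to 46 uM compound at 32C, where p53 is wild-type in conformation. Viability read as ATP luminescence and normalised to DMSO and 100 uM tamoxifen. AC50 fitted with the Hill equation.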
IkB sig inh – suppresses IkB signaling in ABC-DLBCL reporter cells; 110,000 tested, 0.04% active; ABC-DLBCL IkBa-CBG/CBR dual luciferase ratio, 4 h; response scale: scaled: untreated 0%, proteasome inhibitor 100%; Potency, µM (series often up to 57.1 µM); active = well fitted curve in the direction sought with a large enough effect in the signal ratio, not every such curve was filed as active; inconclusive = small, poorly fitted or top-dose-only effect, or a change in a side signal; the % refers to the signal ratio;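 note: the direction sought is a rising ratio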
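Curves were fitted separately to fusion (green), unfused (red) and ratio luminescence, then classed by r2, magnitude and activity. Cells: OCI-Ly3, 4 h compound plus doxycycline at 37C; 10 uM MG-132 defined full response.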
A number is an active result; i = inactive; ? = inconclusive; nt = no result shown; ! = not active in a repeat; [ ] = remark or other dose. Unless noted, calls come from the whole dose curve; as a rule, active = well fitted curve in the direction sought with a large enough effect; inconclusive = small, poorly fitted or top-dose-only effect, or another doubt; inactive = no such curve, though single readings can be large; an effect the other way counts as inactive or inconclusive.

SMILES	p53ts 39C tox	Peg3 imprint	p53ts 32C kill	IkB sig inh
Clc1ccc(C(c2ccc(Cl)cc2)C(Cl)(Cl)Cl)cc1	?	i	i	i
CC(C)[C@@]1(NC(=O)[C@@H]2C=C3c4cccc5[nH]cc(c45)C[C@@H]3N(C)C2)O[C@]2(O)[C@H]3CCCN3C(=O)[C@H](Cc3ccccc3)N2C1=O	nt	nt	nt	i
COc1ccc2c3c1O[C@@H]1C(=O)CC[C@@]4(O)[C@@H](C2)N(CC2CC2)CC[C@]314	i	nt	i	i
Cn1c(=O)c2nncnc2n(C)c1=O	i	i	i	i
Oc1cc2c(cc1O)[C@H]1c3ccccc3CNC1CC2 (some centres undefined)	nt	i	nt	nt
[Cl-].[Cl-].[Hg+2]	25µM	i	nt	?
CC(C)[C@@]1(NC(=O)[C@@H]2C[C@H]3c4cccc5[nH]cc(c45)C[C@@H]3N(C)C2)O[C@@]2(O)[C@H]3CCCN3C(=O)[C@H](Cc3ccccc3)N2C1=O	32µM!	i	?	?
COc1ccc2c(c[n+](C)c3c4cc5c(cc4ccc23)OCO5)c1OC	13µM	i	5µM	?
O=C(NCCc1ccc(Cl)cc1)c1ccc(Nc2nc3ccccc3n3nnnc23)cc1	7.9µM	i[10.9 µM]	?	?
CCCCCCn1c(O)c(C=NC2CCCCC2N)c(=O)[nH]c1=O (centres undefined)	5µM	i	4µM	i
COC(=O)C1CN(C#N)N(c2ccc(Cl)cc2)C12c1ccccc1-c1ccccc12 (centres undefined)	11µM	nt	4µM	nt
COC(=O)[C@]1(C)CC[C@@]2(C)CC[C@@]3(C)C4=CC=C5C(=CC(=O)C(O)=C5C)[C@@]4(C)CC[C@@]3(C)C2C1 (some centres undefined)	13µM	i	10µM	nt
CCCOc1ccc(C(=O)Nc2ccc(-c3cc4ccccc4oc3=O)c(C)c2)cc1	6.3µM	i[10.9 µM]	?	?
COc1ccc(C2SCC(=O)Nc3c2c(=O)[nH]n3C2CCCCCC2)cc1OC (centres undefined)	i	nt	i	nt
CCCOC(=O)COc1cc(C)cc2oc(=O)c3c(c12)CCC3	i	i	i	i
O=P(/C(=N/O)N1CCCCC1)(N1CCOCC1)N1CCOCC1	i	i	i	i
CCc1ccccc1Nc1nn2c(=O)c3ccc(C(=O)Nc4cc(C)cc(C)c4)cc3nc2s1	4µM	i[10.9 µM]	3.2µM	?
CC(=O)c1c(C)nc2ccccc2c1N	10µM	i	13µM	i
O=C(c1ccccc1)[C@H]1[C@H](c2ccccc2[N+](=O)[O-])N1C1CCCCC1 (some centres undefined)	i[9.22 µM]	i[10.9 µM]	i[9.22 µM]	5µM
CC1CC[C@]2(NC1)OC1CC3C4CC=C5CC(O)CC[C@@]5(C)C4CC[C@]3(C)C1C2C (some centres undefined)	i	i	i	nt
C[C@H]1CCCC=CC2C[C@H](O)C[C@@H]2[C@H](O)/C=C\C(=O)O1 (some centres undefined)	i	i	i	?
Cc1nc2ccccc2c(=O)n1-n1cnnc1	i	i	i	i
Oc1ccc(Br)cc1CN1CCN(c2ccccc2)CC1	i	i	i	i
O=C(Cn1c(=O)n(Cc2ccccc2)c(=O)c2sc3ccccc3c21)NCc1ccccc1Cl	32µM	i[10.9 µM]	13µM	i
C/C=C(/C)C(=O)OC1CC[C@]2(C)C3CCC4[C@]5(O)CC(O)[C@]6(O)C(CN7CC(C)CCC7[C@]6(C)O)[C@]5(O)C[C@@]42O[C@]13O (some centres undefined)	i	i	i	nt
SMILES	p53ts 39C tox	Peg3 imprint	p53ts 32C kill	IkB sig inh
Cc1ccc(Cl)cc1N1CCN(CCN)CC1	i	i	i	i
CC(C)(c1ccc(OCC2CO2)cc1)c1ccc(OCC2CO2)cc1 (centres undefined)	?	i	i[1.84 µM]	?
Cc1nc(-c2ccc(-c3ccc(C(=O)N4CCc5cc6c(cc54)C4(CCN(C)CC4)CO6)cc3)c(C)c2)no1	10µM	i	16µM	?
CN(C(=O)Cc1ccc(Cl)c(Cl)c1)[C@H](CN1CCCC1)c1cccc(N=C=S)c1	32µM	i	32µM	?
COc1ccc2nc(NC(=O)c3nc(S(=O)(=O)Cc4cccc(C)c4)ncc3Cl)sc2c1	10µM	i[10.9 µM]	20µM	?
Nc1ccc(Cc2ccc(N)cc2)cc1	i	i	i[1.84 µM]	i
CC(C)(Cl)Cl	i	i	i[1.84 µM]	i
Cc1nc2cc(C(F)(F)F)ccc2n1C1CCN(Cc2nnnn2Cc2ccc3c(c2)OCO3)CC1	20µM	i	i	?
COC(=O)/C(C)=C\CC12OC(C)(C)C3CC(C=C4C(=O)c5c(OC)c6c(c(CC=C(C)C)c5OC431)OC(C)(CCC=C(C)C)C=C6)C2=O (centres undefined)	6.3µM	i	4µM	nt
Cc1ccc(NC(=O)Nc2ccc3nc(N4CCN(C)CC4)cc(C)c3c2)cc1F	?	i[10.9 µM]	25µM	i
COC(=O)c1cc2c(cn1)[nH]c1ccccc12	i	i	i	i
OCC(Br)CBr (centres undefined)	i	i	i[1.84 µM]	i
CC(=O)Oc1c2c(c(CC=C(C)C)c3c1C(=O)C1=CC4CC5C(C)(C)OC(C/C=C(\C)C(=O)O)(C4=O)[C@]15O3)OC(C)(CCC=C(C)C)C=C2 (some centres undefined)	4µM	i	4µM	nt
Cc1nc2cc(C(F)(F)F)ccc2n1C1CCN(Cc2nnnn2Cc2cccs2)CC1	i	i	i	i
CCOc1ccc2nc(NC(=O)c3cccn(Cc4ccc(C)cc4)c3=O)sc2c1	i	i[10.9 µM]	i	i
C=C[C@H]1CN2CCC1C[C@@H]2C(O)c1ccnc2ccccc12 (some centres undefined)	i	i	i	nt
C[C@@H](Cc1cccc(C(F)(F)F)c1)NCCCc1ccccc1	25µM	i	i	?
CO/C1=C\C(C)=C\[C@@H](C)[C@@H](O)[C@@H](C)C/C(C)=C/C=C\[C@H](OC)C([C@@H](C)[C@@H](O)[C@H](C)[C@@]2(O)C[C@@H](O)[C@H](C)C(C(C)C)O2)OC1=O (some centres undefined)	nt	i[2 µM]	nt	nt

From PubChem BioAssay
